Most compounds without a hit are left out; they make up all but 1.1% or so of the library.
BRCA1 expr act: increases BRCA1 expression; Potency, µM (top dose mostly 46.1 µM), inactives show at the top dose activation, usual class: activators; MCF7-BRCA1-FFLuc reporter, luminescence, 48 h; response scale: scaled: vehicle 0%, 10 µM genistein 100%; actives 1.1% (n = 380,000); further: potency means the concentration at half of the fitted maximal effect; nearly all actives have a fitted effect of over 80% in size
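First, MCF7-BRCA1-FFLuc cells (2000/well) attach for 2 h; next, compounds are pin-added and incubated 48 h at 37 °C; finally, luciferase reagent is added and luminescence read after 15 min.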
PTHR1 agonist: activates the human parathyroid hormone receptor PTHR1; Q03431; HEK293 GP2 PTHR1 cells, GloSensor cAMP luminescence, 1 h; Potency, µM (series often up to 115 µM), inactives show at the highest dose activation, actives largely listed as activators; actives 0.075% (n = 410,000); AID 743266; further: potency means the concentration at half of the fitted maximal effect; nearly all actives have a fitted effect of over 55% in size
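HEK-293-derived GP2 cells expressing PTHR1 and a GloSensor cAMP reporter, 3,000/well, plated overnight, given luciferin plus IBMX (each 0.5 mM as added) for 1 h at 37 °C, then compound for 1 h at 37 °C. Luminescence was read after 15 min at room temperature.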
LDHA block: inhibitors of human lactate dehydrogenase A; AID 1347041; actives 0.15% (n = 480,000); activity change, % (values are at about 110 or 230 µM); purified LDHA, NADH/diaphorase-resazurin fluorescence; active compounds read low; P00338; in the data active means activity change below about -30%; inconclusive means mostly about -25% to -30%;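 further: plate controls were DMSO wells for no effect and wells without enzyme for full effect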
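Resorufin fluorescence (ex540/em590), read at 0 and 20 min after diaphorase/resazurin addition, reports the NADH left after a 5 min room-temperature reaction of 2 nM human LDH5 with 0.06 mM NADH and 0.2 mM pyruvate.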
RGS4 inhibitor: inhibitors of human regulator of G protein signaling 4. Transcreener GDP fluorescence polarization, RGS4-accelerated GTP hydrolysis. Potency, µM (top dose mostly 114 µM), for inactives: top-dose activity change, negative = inhibition, hits mostly inhibitors. actives 0.039% (n = 390,000). AID 504845; further: potency means the concentration at half of the fitted maximal effect; on the % scale 0 is the no-effect control and ±100 the full control effect; nearly all actives have a fitted effect of over 75% in size
Target sequence (P49798 whole entry, looked up): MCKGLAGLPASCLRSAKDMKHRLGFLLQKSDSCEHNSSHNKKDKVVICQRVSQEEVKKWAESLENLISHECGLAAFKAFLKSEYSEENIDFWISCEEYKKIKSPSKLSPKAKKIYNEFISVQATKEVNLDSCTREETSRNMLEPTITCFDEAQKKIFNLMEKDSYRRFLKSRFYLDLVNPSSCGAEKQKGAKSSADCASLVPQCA
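MLSMR compounds (23 nl, pin-transferred) preincubated 10 min at room temperature with a 500nM (2x) first reagent, then RGS4 at 900nM (2x) plus Transcreener GDP mix added; fluorescence polarization (620/688 nm) read before and after 90 min at 30 °C.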
p53 reactivator: restores transcriptional activity of mutant p53; H1299 p53-A138V BP100-luciferase reporter, luminescence, 24 h; Potency, µM (titrated, usually from 92.2 µM), for inactives: at the highest dose activity change, positive = activation, actives largely listed as activators; actives 0.063% (n = 320,000); AID 504706; further: potency means the concentration at half of the fitted maximal effect; % of control where 0% means no effect; nearly all actives have a fitted effect of over 45% in size
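H1299 (p53-null), stable ts p53-A138V + BP100-Luc; 1000 cells/well, Opti-MEM/10% FBS; cpd 4 pt, 1:5; 24 h, 37 deg C, 5% CO2; detection reagent 10 min RT; luminescence.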
Starred values were filed as active, the others as inactive; i = inactive; ? = inconclusive; nt = not tested or not shown; ! = a repeat was not active; [ ] = dose if it differs, or a comment. Unless noted, the call rests on the fitted dose curve; in most records, active means well fitted curve in the direction sought with a large enough effect; inconclusive means small, poorly fitted or top-dose-only effect, or another doubt; inactive means no such curve, though single readings can be large; an effect the other way counts as inactive or inconclusive.

SMILES	BRCA1 expr act	PTHR1 agonist	LDHA block	RGS4 inhibitor	p53 reactivator
CCc1cc(C(=O)Cc2ccc(F)cc2)c(O)cc1O	-21%	-28%	-1	9%	11%
O=C(Nc1cccc(Cl)c1)Nc1nnc([C@H]2C[C@H](O)[C@@H](CO)O2)s1	?	i	-30*	nt	nt
O=C(NCc1cccs1)Nc1ccc2c(c1)OCO2	10µM*	-9%[57.5 µM]	0	-2%	?
CN(C)CCCN(Cc1ccc(Cl)c(Cl)c1)C(=O)/C=C/c1ccncc1	nt	nt	2	nt	nt
COc1ccc2nc(SCC(=O)C(C)(C)C)[nH]c2c1	7.9µM*	i	-5	-37%	28%
O=C(CN1C(=O)c2ccccc2S1(=O)=O)c1ccccc1	-73%	i	-5	?	-23%
CSC1=N/C(=C\c2ccc(Cl)c(Cl)c2)C(=O)S1	nt	nt	-10	nt	nt
CCOC(=O)c1cnc(SCC(C)C)nc1N	7.9µM*	-11%	-17	22%	?
CN(Cc1nccs1)C(=O)c1ccc2nc(Cc3ccccc3F)oc2c1	3.2µM*	-29%	-3	20%	2%
O=C1Nc2ccccc2Nc2ncccc21	-17%	-3%[57.5 µM]	-4	22%	-2%
CCOC(=O)c1ccc(NC(=O)C(=O)NCc2ccccn2)cc1	-4%	0%	-6	1%	5%
CC(=O)c1cc(C#N)c(SCC(=O)OC(C)C)nc1C	44%	-2%[57.5 µM]	2	-9%	-3%
O=C(Cc1ccc(Cl)cc1)NC1C2CC3CC(C2)CC1C3 (configuration not stated)	nt	nt	5	nt	nt
O=C(Nc1ccccc1)c1cccc(CSc2cccc[n+]2[O-])c1	nt	nt	0	nt	nt
N/C(=N\OC(=O)CSc1ccccc1)c1ccc([N+](=O)[O-])cc1	11µM*	i	0	13%[11.4 µM]	?
CN(C)/N=C/c1ccc(OS(=O)(=O)c2ccccc2)cc1	10µM*	-6%	1	-1%	24%
CCOc1ccc(NS(=O)(=O)c2ccc(NS(C)(=O)=O)cc2)cc1	1%	-83%[57.5 µM]	3	-15%	-3%
O=C(NC(=S)Nc1cccc2[nH]ncc12)c1ccccc1	10µM*	-6%	2	-31%	26%
CS(=O)(=O)c1ccc2nc(NC(=O)c3cccc([N+](=O)[O-])c3)sc2c1	5.6µM*	-35%	-6	-19%	8%
COc1ccc(-c2coc3cc(O[C@@H]4O[C@H](CO)[C@@H](O)[C@H](O)[C@H]4O)c(OC)cc3c2=O)cc1	11µM*	i	-1	-3%	?
O=C(Nc1ccc(F)cc1)c1cccc(C(=O)Nc2ccc(F)cc2)c1	-9%	i	-2	12%	-2%
CC1(C(=O)OCC(=O)c2c[nH]c3ccccc23)CC1(Cl)Cl (configuration not stated)	8.9µM*	-49%	-1	4%	?
O=C(CSc1nnc(-c2ccccc2)o1)N1CCCCC1	3.2µM*	-19%	-5	-8%	?
O=C(Nc1ccc2c(c1)OCCO2)c1ccccc1F	3%	-12%	-4	-38%[11.4 µM]	15%
CCCc1ccc2oc(C(=O)NCCc3cnn(C)c3)c(C)c2c1	8.9µM*	-51%	-4	3%	13%
SMILES	BRCA1 expr act	PTHR1 agonist	LDHA block	RGS4 inhibitor	p53 reactivator
O=C(Cn1cc(SCc2ccccc2Cl)c2ccccc21)N1CCOCC1	11µM*	-22%	13	0%	?
Cc1cccc(/C=N/NC(=O)c2cccs2)c1	nt	nt	1	nt	nt
Cc1ccc(CSc2nnc(SCC(=O)N/N=C/c3c(C)nn(-c4ccccc4)c3C)s2)cc1	34%	i	-3	10%	?
O=c1cc(CSc2nnc(NC3CC3)s2)c2ccc(O)cc2o1	nt	nt	5	nt	nt
O=c1cc(-c2ccc(O)cc2)oc2cccc(O)c12	nt	nt	nt	2.1µM*	nt
Cc1cc(NC(=O)C2CC2)sc1C(=O)NC(C)c1ccccc1Br (configuration not stated)	nt	nt	-3	nt	nt
Cc1c(C(=O)OCc2ccccc2)sc(=S)n1-c1ccccc1	nt	nt	-1	nt	nt
Cc1nc(-c2ccccc2)nn1-c1ccc([N+](=O)[O-])cc1	5µM*	i	-6	-12%	nt
Cc1c(C(=O)O)oc2ccc(S(=O)(=O)Nc3ccccc3)cc12	nt	nt	7	nt	nt
Cc1ccc(NC(=O)CN2CCN(Cc3ccccc3)CC2)cc1	-34%	i	-3	-3%	-3%
Clc1ccc(C=NN2CCCCCC2)cc1	10µM*	-37%	-3	-1%	nt
CC(C)N(CCC(=O)c1ccc2ccccc2c1)Cc1ccccc1	-21%	-94%	-8	0.67µM*	-19%
Cn1c(SCc2cc(=O)n3[nH]cc(C#N)c3n2)nnc1-c1ccc(C(C)(C)C)cc1	nt	nt	-9	nt	nt
CCc1nc2sc(C(C)=O)c(N)c2cc1C	nt	nt	17	nt	nt
C=C(C)CNC(=O)c1ccc2nc(Cc3ccc(OC)cc3)oc2c1	10µM*	-72%	13	-13%	1%
COc1ccc(C(=O)C(C)OC(=O)C2CCCN2)cc1 (configuration not stated)	nt	nt	-5	nt	nt
CCCc1cc(=O)oc2cc(OS(=O)(=O)c3ccccc3F)ccc12	nt	nt	-2	nt	nt
OCC#CC[N+]1(CC#Cc2ccc(C#CC[N+]3(CC#CCO)CCCCC3)cc2)CCCCC1	nt	nt	4	nt	nt
COc1ccccc1SC(C(=O)NC1CC1)c1ccccc1 (configuration not stated)	nt	nt	-4	nt	nt
Cc1ccc(/C=N/NC(=O)c2ccccn2)o1	11µM*	i	-2	-2%	?
Cc1ccc(NS(=O)(=O)c2cccc(C(=O)NCC3(N(C)C)CCCCC3)c2)cc1	-8%	-49%	1	10%	-3%
COc1ccc(/C=C2\Oc3cc(OC(=O)C(C)(C)C)ccc3C2=O)c(OC)c1OC	nt	nt	-10	nt	nt
Cc1[nH]c2ccccc2c1C(=O)C(=O)Nc1ccc2c(c1)OCO2	2.5µM*	-21%	0	23%	5%
CC(C)(C)n1cnc2cc(NC(=O)c3cccs3)ccc21	?	i	-1	-10%	1%
COC(=O)c1sc(NC(=O)COc2ccccc2)nc1C	7.9µM*	i	-7	-11%	?
CCn1cnc2cc(NCc3ccc(C)cc3)ccc21	3.5µM*	-12%[57.5 µM]	23	-26%	?
Cc1ccc(C)c(NC(=O)C(C)NS(=O)(=O)c2ccc3c(c2)CCN3C(=O)N2CCCC2)c1 (configuration not stated)	nt	nt	-5	nt	nt
Nc1nnnn1NCc1ccc(-c2ccccc2)o1	nt	nt	9	nt	nt
CCc1ccc2c(COC(=O)c3n[nH]c4ccccc34)cc(=O)oc2c1	-2%	-24%[57.5 µM]	5	-23%	11%
CCc1cc(OCCN(C)C)ccc1Cl	-16%	-15%	-35*	-5%	-2%

Bioassay records from PubChem BioAssay.
